GDH-TPI inh – counter-screen for M. tuberculosis FBA inhibitors: GDH-TPI coupled enzymes | GDH-TPI coupled enzyme counterscreen, NADH absorbance | inhibition, % at 4.8 µM | actives 1.2% (n = 360,000); in the data active means inhibition above about 30%;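 further: 0% = DMSO wells and 100% = wells lacking the enzyme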
FBA Mtb inh – inhibitors of M. tuberculosis fructose-bisphosphate aldolase; actives 2.3% (n = 360,000); P9WQA3; inhibition, % at 1 µM; purified M. tuberculosis FBA, fluorescence read-out; AID 588726; in the data active means inhibition above about 27%;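 further: 0% = vehicle and 100% = reference inhibitor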
Target sequence (P9WQA3 whole entry, looked up): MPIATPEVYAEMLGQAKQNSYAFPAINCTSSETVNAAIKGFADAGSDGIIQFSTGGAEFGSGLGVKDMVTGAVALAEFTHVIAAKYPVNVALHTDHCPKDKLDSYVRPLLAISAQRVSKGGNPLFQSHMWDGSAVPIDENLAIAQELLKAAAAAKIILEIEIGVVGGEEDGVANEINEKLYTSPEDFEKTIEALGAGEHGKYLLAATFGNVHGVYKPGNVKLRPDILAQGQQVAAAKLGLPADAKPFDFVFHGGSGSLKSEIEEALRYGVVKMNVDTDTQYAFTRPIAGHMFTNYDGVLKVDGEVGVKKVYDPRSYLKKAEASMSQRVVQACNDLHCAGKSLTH
Mtb UGM inh – inhibitors of M. tuberculosis UDP-galactopyranose mutase. inhibition, % at 10 µM. P9WIQ1. purified UGM, fluorescence polarization probe displacement. actives 0.06% (n = 320,000); in the data active means inhibition above about 10%, passing the limit was not always enough; inconclusive means no clear call, values can overlap the other calls
RecA splice inh – blocks M. tuberculosis RecA intein splicing | P9WHJ3 | cell-free RecA intein splicing, fluorescence | inhibition, % (concentration not given with the values) | actives 0.75% (n = 290,000) | AID 2221; in the data active means inhibition above about 30%; inconclusive means no clear call, values can overlap the other calls;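 further: 0% = vehicle wells and 100% = reference inhibitor control wells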
Mtb bLac sens – beta-lactam sensitization of Mtb H37Rv; M. tuberculosis H37Rv growth with meropenem, percent inhibition; actives 0.27% (n = 330,000); inhibition, % at 25 µM; call rule not given here;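 further: growth measured after seven days incubation then overnight dye step; 0% = bacteria only wells and 100% = bacteria with antibiotic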
Rv3671c protease – Rv3671c (M. tuberculosis) protease inhibition | P9WHR9 | inhibition, % at 5.96 µM | actives 0.048% (n = 320,000); in the data active means inhibition above about 38%;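 further: extracellular domain of Rv3671c used as enzyme; 0% = enzyme with DMSO and 100% = no enzyme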
* = called active by the depositor; u = inconclusive; x = not tested or not shown. Sampled rows, rich in hits. Any-hit rate of the full collection: about 4%.

SMILES	GDH-TPI inh	FBA Mtb inh	Mtb UGM inh	RecA splice inh	Mtb bLac sens	Rv3671c protease
O=C(c1cc2c(ccc3ccccc32)o1)N1CCCCC1	10	-1	2	6	4	-4
c1ccc2c(c1)NC1(CCCCC1)n1c-2nc2ccccc21	12	153*	-1	-27	-8	5
O=C(Nc1ccc(/C=C/c2nc3ccccc3o2)cc1)c1cccc(C(F)(F)F)c1	36*	4	-1	1	23	-3
CN1/C(=C\C=Nc2cc(S(=O)(=O)N3CCOCC3)ccc2N2CCOCC2)C(C)(C)c2ccccc21	41*	-7	1	2	-2	-1
COc1ccc2c(c1)c(=O)oc1cc(OCC(=O)N3CCCC(C)C3)ccc12 (stereo not drawn)	17	116*	0	-19	2	-8
O=C(c1cc(=O)[nH]c2ccccc12)N1CCN(c2ccc([N+](=O)[O-])cc2)CC1	35*	-7	2	-2	-7	-1
CC[C@]12c3[nH]c4cc(CCC(=O)N(C)C)ccc4c3CCN1C(=O)[C@@H](CC(=O)NCCCOC)C[C@@H]2C(=O)N1CCN(C(=O)c2ccco2)CC1	2	2	x	x	x	x
O=C(O)COc1ccc2c(c1)O/C(=C\c1cccs1)C2=O	42*	5	2	x	5	-8
O=C(CSc1c2c(nc3ccc(Cl)cc13)CCCC2)N1CCN(C(=O)c2ccco2)CC1	22	0	x	x	x	x
COc1ccc2nc(NCCNC(=S)NCCCN3CCOCC3)c(C#N)cc2c1	-2	8	-1	-229	-10	4
CCNC(=O)/C(C#N)=C/c1c(N2CCN(Cc3ccc4c(c3)OCO4)CC2)nc2c(C)cccn2c1=O	6	5	-2	-7	-6	-7
O=C1NC(=O)C(=CC=Cc2ccccc2)S1	38*	-2	x	x	x	x
CCC[N+](CC#CCO)(CC#Cc1ccccc1)CCC	3	146*	0	1	0	2
COc1c2c(cc3oc(=O)ccc13)OC(C)(C)C=C2	27	24	-3	-3	-5	-2
COc1ccc(-c2cnnc(N/N=C/c3ccc(O)cc3)n2)cc1	34*	1	0	-5	-2	0
Cc1ccc(NC(=O)CC2CS(=O)(=O)CC2CC(=O)Nc2ccc(C)c(C)c2)cc1C (stereo not drawn)	-4	-4	-4	7	-3	7
COc1ccc(CNC(=O)C(C)Sc2nc3ccccc3c(=O)n2CCCN2CCOCC2)cc1 (stereo not drawn)	9	0	1	-4	-2	-2
Cc1ccc(-c2cnc(C(O)c3ccc(Cl)cc3C)[nH]2)cc1 (stereo not drawn)	2	-3	x	x	x	x
CN(c1ccccc1C(=O)NCc1ccccc1Cl)S(=O)(=O)c1ccccc1	-6	-2	3	3	-3	2
N#C/C(=C\c1ccncc1)c1nc2ccccc2o1	6	10	0	28	-2	2
O=C(Cn1ncc2c([nH]c3ccccc32)c1=O)NCC1CCN(Cc2ccc(F)cc2)CC1	5	5	0	0	-1	-9
COc1ccc(C2Nc3cc(OC)ccc3-n3cccc32)cc1 (stereo not drawn)	34*	9	3	-47	48	-2
Cc1ccc2nc(C)c(C(=O)N/N=C/c3ccc(N4CCOCC4)cc3)cc2c1	41*	-3	-1	-13	-3	8
C#CCOCCOCCOCCNc1nc(N2CCOCC2)nc(N2CCN(C(=O)[C@H](CCCCN)n3cc(CCCC)nn3)CC2)n1	-7	-1	x	x	x	x
CC(C)(C)CC(=O)O/N=C(\N)c1ccccn1	20	-2	1	0	-9	-7
SMILES	GDH-TPI inh	FBA Mtb inh	Mtb UGM inh	RecA splice inh	Mtb bLac sens	Rv3671c protease
CCOC(=O)c1ccc(N2C(=O)C(O)=C(C(C)=O)C2c2ccccn2)cc1 (stereo not drawn)	14	0	3	-3	0	-1
CN(C)c1ccc(/C=N/n2c(C3CCCCC3)n[nH]c2=S)cc1	36*	1	2	0	u	6
NC(=O)c1ccc2nc(-c3ccccc3)c(-c3ccccc3)nc2c1	23	15	1	-2	5	-11
Cc1cc(OCC(=O)OCC(=O)c2c(N)n(C)c(=O)n(C)c2=O)ccc1Cl	2	-1	2	x	10	-10
COc1ccc(CCNC(=O)CCCn2c(=O)c3cccn3c3cccnc32)c(OC)c1	16	2	3	1	-1	2
Cc1c(C(=O)/C=C/N(C)C)nnn1-c1ccc(Cl)cc1C#N	46*	-4	0	-2	-2	-13
Cc1cc(C)c2ccc3c(C)c(C)nc3c2[nH]1	5	2	-1	-41	64	-4
O=C(O)CN1C(=O)/C(=C\c2ccc(OC(=O)c3ccco3)cc2)SC1=S	11	-4	-1	30*	3	-1
O=C(Nc1cccc(Cl)c1)c1nc[nH]c1C(=O)NCCN(CCNC(=O)c1[nH]cnc1C(=O)Nc1cccc(Cl)c1)CCNC(=O)c1[nH]cnc1C(=O)Nc1cccc(Cl)c1	-1	0	-3	x	4	-8
Cc1cc(C)cc(Cn2c3ccc(NC(=O)NCCc4cccs4)cc3c(=O)n2C)c1	4	171*	x	x	x	x
O=C(c1ccc(Cl)c(S(=O)(=O)N2CCCCCC2)c1)N1CCN(c2ccccn2)CC1	-4	2	0	4	x	2

Source: PubChem BioAssay
